Measured values reported in PubChem BioAssay (NCATS).
Values joined by “and” are separate entries in the source; they are usually repeats but may differ in a detail not shown here. Equal entries are not always repeated. Inconclusive results are not listed. Some structures have more than one record in an assay (separate samples or runs), and their calls can disagree. Active and inactive are the calls of the source. Unless noted, calls follow the shape of the dose curve; as a rule, active = well fitted curve in the direction sought with a large enough effect; inconclusive = small, poorly fitted or top-dose-only effect, or another doubt; inactive = no such curve, though single readings can be large; an effect the other way counts as inactive or inconclusive.

Legend:
[1] = target: Cytochrome P450 3A4 (Homo sapiens) (UniProt P08684); experiment: qHTS Assay for Activators of Cytochrome P450 3A4 (AID 885); also: nearly all actives have a fitted effect of over 65% in size; also: potency is read from the fitted curve at half-maximal effect
Cytochrome P450 3A4 (Homo sapiens), sequence (P08684 whole entry, looked up): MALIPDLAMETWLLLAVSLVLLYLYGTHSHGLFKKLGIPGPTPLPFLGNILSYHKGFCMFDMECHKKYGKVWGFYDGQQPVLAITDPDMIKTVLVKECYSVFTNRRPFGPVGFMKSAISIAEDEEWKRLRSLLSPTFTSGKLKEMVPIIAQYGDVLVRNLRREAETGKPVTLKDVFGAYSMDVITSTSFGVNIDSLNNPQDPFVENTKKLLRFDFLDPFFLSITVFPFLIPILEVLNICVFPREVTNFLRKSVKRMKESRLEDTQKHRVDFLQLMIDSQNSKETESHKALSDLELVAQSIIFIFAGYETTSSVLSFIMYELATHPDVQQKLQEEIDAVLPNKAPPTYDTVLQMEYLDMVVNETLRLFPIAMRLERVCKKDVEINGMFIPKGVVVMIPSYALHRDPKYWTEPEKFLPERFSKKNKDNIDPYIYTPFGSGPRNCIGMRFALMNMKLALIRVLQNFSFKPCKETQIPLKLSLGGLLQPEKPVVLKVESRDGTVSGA
Method in brief: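 Human CYP3A4 dealkylates Luciferin-PPXE to luciferin, which luciferase detection converts to light. Substrate was at its KM (25uM), buffer 200mM KPO4, reaction 60 min at RT.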

[2] = Confirmation and Secondary Assay for Modulators of Hemoglobin Beta Chain Splicing at IVS2 654 locus (AID 910);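 also: HeLa cells stably carrying EGFP split by mutant beta-globin IVS2-654 intron; per-well total GFP intensity by laser scanning cytometry after 2-day treatment; % of control where 0% means no effect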
Method in brief: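 Readout: per-well total peak green fluorescence (488 nm ex, 500–520 nm em) from objects 5–250 µm, reflecting correct splicing of an EGFP-654 reporter. Compounds were applied for 2 days at 37 °C to overnight-plated HeLa EGFP-654 cells; controls were DMSO and 500 nM IVS2-654 PNA.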

[3] = Confirmation and Secondary Assay for Modulators of Hemoglobin Beta Chain Splicing at IVS2 705 locus (AID 930);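 also: HeLa cells stably expressing the EGFP-705 splicing reporter; GFP fluorescence per well restored by corrected splicing of the IVS2-705 intron in EGFP; % of control where 0% means no effect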
Method in brief: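 First, HeLa EGFP-705 cells are seeded at 500/well in Optimem with 2% FCS and left overnight. Next, compound or DMSO is added for 2 days. Finally wells are laser-scanned and total peak GFP intensity scored.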

[4] = qHTS Assay for Lipid Storage Modulators (AID 1519; calls by dose curve; as to activity change, negative = inhibition: % is scaled to controls: 0 for no effect and ±100 for the full control effect); settings: Drosophila S3 cells, BODIPY lipid droplet/cell ratio, laser cytometry, cells loaded with oleic acid
Method in brief: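 Cells seeded at 5,000 per well were treated with compounds over a concentration series and loaded with oleic acid (400 uM, as added). Lipid droplet fluorescence (488 nm excitation, 500-530 nm channel) was read by laser-scanning cytometry and normalized to 20 uM Triacsin C.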

[5] = target: Rap guanine nucleotide exchange factor 3 (Homo sapiens) (UniProt O95398); experiment: Confirmatory qHTS for antagonist of cAMP-regulated guanine nucleotide exchange factor 3 (EPAC1) (AID 1645880);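 also: plate controls were DMSO only for no effect and full effect of the ATA control for full effect; nearly all actives have a fitted effect of over 55% in size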
Rap guanine nucleotide exchange factor 3 (Homo sapiens), sequence (O95398 whole entry, looked up): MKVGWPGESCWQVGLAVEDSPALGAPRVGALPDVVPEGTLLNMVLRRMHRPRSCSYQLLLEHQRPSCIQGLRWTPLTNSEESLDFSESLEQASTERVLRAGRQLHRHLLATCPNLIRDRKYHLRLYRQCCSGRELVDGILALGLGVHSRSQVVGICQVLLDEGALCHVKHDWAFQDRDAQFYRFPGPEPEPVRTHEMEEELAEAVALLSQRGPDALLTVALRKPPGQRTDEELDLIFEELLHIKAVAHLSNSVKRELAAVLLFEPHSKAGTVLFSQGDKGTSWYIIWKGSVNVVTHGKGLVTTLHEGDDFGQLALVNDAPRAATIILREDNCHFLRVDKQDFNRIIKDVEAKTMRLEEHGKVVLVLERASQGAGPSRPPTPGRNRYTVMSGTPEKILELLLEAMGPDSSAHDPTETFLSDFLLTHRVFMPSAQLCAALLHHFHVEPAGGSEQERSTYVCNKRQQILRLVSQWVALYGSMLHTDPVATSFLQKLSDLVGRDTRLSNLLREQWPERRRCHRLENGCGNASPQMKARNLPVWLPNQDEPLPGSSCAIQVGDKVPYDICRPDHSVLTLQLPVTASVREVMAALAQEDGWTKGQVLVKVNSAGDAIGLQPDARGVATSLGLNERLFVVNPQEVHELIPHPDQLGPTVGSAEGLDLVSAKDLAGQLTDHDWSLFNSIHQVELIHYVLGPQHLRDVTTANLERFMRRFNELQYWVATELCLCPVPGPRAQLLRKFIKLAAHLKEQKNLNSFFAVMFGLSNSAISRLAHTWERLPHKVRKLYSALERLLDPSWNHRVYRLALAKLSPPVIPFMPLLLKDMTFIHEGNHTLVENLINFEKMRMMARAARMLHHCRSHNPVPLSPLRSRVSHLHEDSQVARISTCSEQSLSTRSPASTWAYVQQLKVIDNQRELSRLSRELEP
Method in brief: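 Released BODIPY-GDP fluoresces less than Rap1-bound BODIPY-GDP; the signal is followed at 480/540 nm at 5-min intervals over 30 min, after 5 min at room temperature. Reactions contain 100 nM EPAC1, 250 nM RAP1B-BODIPY-GDP and 50 uM GDP; results are normalized to ATA and DMSO.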

[6] = target: Rap guanine nucleotide exchange factor 3 (Homo sapiens) (UniProt O95398); experiment: Confirmatory qHTS for agonist of cAMP-regulated guanine nucleotide exchange factor 3 (EPAC1) (AID 1645881);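 also: EPAC1 catalysed release of BODIPY-GDP from Rap1B seen as fluorescence loss; 100% = effect of cAMP agonist control; nearly all actives have a fitted effect of over 75% in size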
[7] = target: Rap guanine nucleotide exchange factor 4 (Homo sapiens) (UniProt Q8WZA2); experiment: Confirmatory qHTS for agonist of cAMP-regulated guanine nucleotide exchange factor 4 (EPAC2) (AID 1645884);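 also: nucleotide exchange releases bodipy-GDP from Rap1 and this lowers its fluorescence; % is scaled to controls: 0 for no effect and ±100 for the full control effect; nearly all actives have a fitted effect of over 65% in size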
Rap guanine nucleotide exchange factor 4 (Homo sapiens), sequence (Q8WZA2 whole entry, looked up): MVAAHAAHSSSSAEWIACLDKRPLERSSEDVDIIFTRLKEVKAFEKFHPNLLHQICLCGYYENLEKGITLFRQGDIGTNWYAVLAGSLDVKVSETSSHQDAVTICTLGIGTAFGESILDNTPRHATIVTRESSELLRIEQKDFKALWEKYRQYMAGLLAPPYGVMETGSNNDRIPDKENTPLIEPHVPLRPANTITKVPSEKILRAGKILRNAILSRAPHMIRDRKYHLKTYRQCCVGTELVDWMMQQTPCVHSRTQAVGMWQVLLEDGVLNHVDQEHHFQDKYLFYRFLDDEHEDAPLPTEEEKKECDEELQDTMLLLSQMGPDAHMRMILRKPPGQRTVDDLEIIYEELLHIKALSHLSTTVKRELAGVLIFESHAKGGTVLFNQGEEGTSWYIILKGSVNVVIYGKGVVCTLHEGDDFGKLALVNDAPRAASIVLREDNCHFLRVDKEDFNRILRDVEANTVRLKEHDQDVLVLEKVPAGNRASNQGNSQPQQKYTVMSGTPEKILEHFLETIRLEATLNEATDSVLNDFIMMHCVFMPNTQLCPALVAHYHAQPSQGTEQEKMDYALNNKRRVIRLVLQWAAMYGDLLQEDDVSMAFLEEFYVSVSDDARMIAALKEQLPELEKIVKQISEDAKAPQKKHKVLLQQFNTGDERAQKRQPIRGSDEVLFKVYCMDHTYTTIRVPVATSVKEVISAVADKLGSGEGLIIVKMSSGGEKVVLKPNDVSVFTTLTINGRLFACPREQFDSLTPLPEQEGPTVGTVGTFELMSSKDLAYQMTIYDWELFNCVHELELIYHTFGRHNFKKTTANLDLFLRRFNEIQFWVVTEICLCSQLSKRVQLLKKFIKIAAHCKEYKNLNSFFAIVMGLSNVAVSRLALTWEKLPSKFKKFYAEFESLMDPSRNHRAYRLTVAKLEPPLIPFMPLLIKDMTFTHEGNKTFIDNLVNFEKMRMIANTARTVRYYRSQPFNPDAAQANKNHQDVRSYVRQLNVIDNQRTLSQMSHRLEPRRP

[8] = target: Rap guanine nucleotide exchange factor 4 (Homo sapiens) (UniProt Q8WZA2); experiment: Confirmatory qHTS for antagonist of cAMP-regulated guanine nucleotide exchange factor 4 (EPAC2) (AID 1645885); also: nearly all actives have a fitted effect of over 25% in size; also: potency is read from the fitted curve at half-maximal effect; as to activity change, negative = inhibition: % is scaled to controls: 0 for no effect and ±100 for the full control effect
[9] = target: Cytochrome P450 3A4 (Homo sapiens) (UniProt P08684); experiment: qHTS Assay for Inhibitors and Substrates of Cytochrome P450 3A4 (AID 884); also: nearly all actives have a fitted effect of over 50% in size; also: potency is read from the fitted curve at half-maximal effect
Method in brief: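 Luminescent readout of luciferin produced by CYP3A4 (20 nM) dealkylation of Luciferin-PPXE, 25 uM (its KM). NADPH-driven reaction ran 60 min at RT after 10 min compound preincubation; data scaled to 57 uM ketoconazole as 100% inhibition.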

[10] = target: Glucocorticoid receptor (Homo sapiens) (UniProt P04150); experiment: GR-GFP Redistribution (AID 450;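 active = compounds whose dose series gives a full or clear partial fitted curve of increased nuclear translocation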; also: potency is read from the fitted curve at half-maximal effect); settings: U2OS GR-GFP nuclear translocation, laser cytometry, 2 h
Glucocorticoid receptor (Homo sapiens), sequence (P04150 whole entry, looked up, the tested form may be a part): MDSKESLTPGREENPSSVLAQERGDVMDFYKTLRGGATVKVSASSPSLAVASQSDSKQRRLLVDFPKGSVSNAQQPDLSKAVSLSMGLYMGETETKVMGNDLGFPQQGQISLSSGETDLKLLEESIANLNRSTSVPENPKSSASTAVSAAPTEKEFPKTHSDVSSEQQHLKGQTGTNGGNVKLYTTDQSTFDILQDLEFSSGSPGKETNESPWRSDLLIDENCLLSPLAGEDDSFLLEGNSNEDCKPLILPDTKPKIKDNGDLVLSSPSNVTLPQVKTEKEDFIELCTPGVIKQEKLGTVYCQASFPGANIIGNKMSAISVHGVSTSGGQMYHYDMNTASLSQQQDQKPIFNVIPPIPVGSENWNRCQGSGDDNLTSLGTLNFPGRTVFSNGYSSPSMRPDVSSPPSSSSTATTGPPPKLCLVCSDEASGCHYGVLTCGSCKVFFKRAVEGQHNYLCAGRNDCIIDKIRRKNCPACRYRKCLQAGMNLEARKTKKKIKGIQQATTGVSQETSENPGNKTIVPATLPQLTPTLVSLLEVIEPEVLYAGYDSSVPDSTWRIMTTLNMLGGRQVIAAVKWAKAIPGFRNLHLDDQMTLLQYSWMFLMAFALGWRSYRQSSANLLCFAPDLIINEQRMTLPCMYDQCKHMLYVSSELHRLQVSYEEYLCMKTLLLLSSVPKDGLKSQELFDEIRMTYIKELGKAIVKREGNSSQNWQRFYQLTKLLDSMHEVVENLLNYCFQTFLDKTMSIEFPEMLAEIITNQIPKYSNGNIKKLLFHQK

[11] = target: Glucocorticoid receptor (Homo sapiens) (UniProt P04150); experiment: GR-EFC Redistribution (AID 451; calls by dose curve; also: potency is read from the fitted curve at half-maximal effect); settings: CHO-K1 GR-EFC translocation, beta-gal luminescence, 2 h
Method in brief: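 Translocation of GR-ED fusion to nuclear EA restores b-gal, read by luminescence after 1 h room-temperature detection. Engineered CHO-K1 biosensor cells, 1,000/well, exposed 2 h at 37 C to titrations up to 46 uM final.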

[12] = target: 3',5'-cyclic-AMP phosphodiesterase 4B (Homo sapiens) (UniProt Q07343); experiment: qHTS Assay for Inhibitors of PDE-IV (AID 607; active = well fitted activation curve with a large enough effect in the main read-out, with a control signal flat, not every such curve was filed as active; also: % of control where 0% means no effect)
3',5'-cyclic-AMP phosphodiesterase 4B (Homo sapiens), sequence (Q07343 whole entry, looked up): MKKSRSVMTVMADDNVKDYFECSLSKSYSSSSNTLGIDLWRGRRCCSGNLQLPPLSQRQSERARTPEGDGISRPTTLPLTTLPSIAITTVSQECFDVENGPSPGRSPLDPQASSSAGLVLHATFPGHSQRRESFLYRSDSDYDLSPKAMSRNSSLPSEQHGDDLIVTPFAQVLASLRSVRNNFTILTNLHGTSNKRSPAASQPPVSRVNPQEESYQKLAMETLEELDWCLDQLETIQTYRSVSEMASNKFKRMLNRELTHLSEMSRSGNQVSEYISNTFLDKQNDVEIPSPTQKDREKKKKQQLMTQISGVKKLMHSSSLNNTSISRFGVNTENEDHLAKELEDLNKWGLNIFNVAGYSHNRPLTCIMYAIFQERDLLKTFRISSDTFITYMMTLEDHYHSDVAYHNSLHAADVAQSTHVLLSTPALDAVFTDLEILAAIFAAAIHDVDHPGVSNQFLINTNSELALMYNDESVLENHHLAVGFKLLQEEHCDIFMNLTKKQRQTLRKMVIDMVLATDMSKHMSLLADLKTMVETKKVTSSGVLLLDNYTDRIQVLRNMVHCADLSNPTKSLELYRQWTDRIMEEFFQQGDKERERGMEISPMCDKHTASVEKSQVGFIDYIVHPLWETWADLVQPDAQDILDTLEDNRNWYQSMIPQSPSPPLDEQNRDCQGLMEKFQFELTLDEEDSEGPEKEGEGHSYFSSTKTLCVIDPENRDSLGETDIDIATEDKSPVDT
Method in brief: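 HEK293 ACTOne cells with CNG channel (1000/well), endogenous PDE4; membrane potential dye, compounds up to 22.9 uM final. Fluorescence Ex 535/Em 590; RO 20-1724 (100 uM final) as reference.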

[13] = target: Cytochrome P450 2C9 (Homo sapiens) (UniProt P11712); experiment: qHTS Assay for Inhibitors and Substrates of Cytochrome P450 2C9 (AID 883); also: % is scaled to controls: 0 for no effect and ±100 for the full control effect; nearly all actives have a fitted effect of over 60% in size
Method in brief: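 Inhibition of CYP2C9 is scored as loss of luminescence, with 57uM sulphaphenazole defining 100% inhibition. Substrate Luciferin-H is used at 100uM, equal to its KM; enzyme at 10nM in 25mM KPO4, 60 min at 37C with NADPH regeneration.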

[14] = target: Cytochrome P450 2D6 (Homo sapiens) (UniProt P10635); experiment: qHTS Assay for Inhibitors and Substrates of Cytochrome P450 2D6 (AID 891);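 also: luciferin methyl ether substrate demethylated by CYP2D6 with NADPH regeneration; % is scaled to controls: 0 for no effect and ±100 for the full control effect; nearly all actives have a fitted effect of over 60% in size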
Method in brief: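 Luminescent read-out of luciferin formed by 5 nM human CYP2D6 demethylating 30 uM Luciferin-ME EGE (Km level) over 60 min at room temperature after NADPH regeneration addition. Data normalized to full inhibition by 1.43 uM quinidine.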

[15] = target: Cytochrome P450 2C19 (Homo sapiens) (UniProt P33261); experiment: qHTS Assay for Inhibitors and Substrates of Cytochrome P450 2C19 (AID 899); also: % is scaled to controls: 0 for no effect and ±100 for the full control effect; nearly all actives have a fitted effect of over 60% in size
Method in brief: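 5nM enzyme + 10uM Luciferin-H EGE (=KM), 50mM KPO4; cpd pin-transferred, 10 min 37C; NADPH regen, 60 min 37C; stopped w/ luciferin detection reagent, 20 min; luminescence. Normalized to 57uM ketoconazole (AC100).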

[16] = target: DNA dC->dU-editing enzyme APOBEC-3G (Homo sapiens) (UniProt Q9HC16); experiment: qHTS for inhibitors of Vif-A3G interactions: Validation (AID 588379); also: 0% is about no effect
Method in brief: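 Yellow fluorescence (Ex 488, Em 500-530) of Vif-coexpressing HeLa A3G-eYFP cells, scanned by Acumen cytometer, reports blocked A3G degradation. Cells plated at 700/well overnight at 37 deg C before compound addition, then a further overnight compound incubation at 37 deg C.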

[17] = target: Rap guanine nucleotide exchange factor 3 (Homo sapiens) (UniProt O95398); experiment: Counterscreen qHTS for antagonist of cAMP-regulated guanine nucleotide exchange factor 3 (EPAC1) (AID 1645888); also: % of control where 0% means no effect
Method in brief: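 Rap1B-BODIPY-GDP 250 nM + GDP 50 uM; cpds 7-pt, final 9.74 nM–152 uM (activator mode) or from 7.32 nM upwards (inhibitor mode); RT; FI 480/540 nm at 5 and 30 min, then ± cAMP, reread.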

[18] = target: Ubiquitin carboxyl-terminal hydrolase 1 (Homo sapiens) (UniProt O94782); experiment: Inhibitors of USP1/UAF1: Pilot qHTS (AID 504865);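 also: rhodamine fluorescence freed from ubiquitin-rhodamine substrate followed over time; top concentration of the series differs between compounds; % is scaled to controls: 0 for no effect and ±100 for the full control effect; nearly all actives have a fitted effect of over 35% in size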
Ubiquitin carboxyl-terminal hydrolase 1 (Homo sapiens), sequence (O94782 whole entry, looked up): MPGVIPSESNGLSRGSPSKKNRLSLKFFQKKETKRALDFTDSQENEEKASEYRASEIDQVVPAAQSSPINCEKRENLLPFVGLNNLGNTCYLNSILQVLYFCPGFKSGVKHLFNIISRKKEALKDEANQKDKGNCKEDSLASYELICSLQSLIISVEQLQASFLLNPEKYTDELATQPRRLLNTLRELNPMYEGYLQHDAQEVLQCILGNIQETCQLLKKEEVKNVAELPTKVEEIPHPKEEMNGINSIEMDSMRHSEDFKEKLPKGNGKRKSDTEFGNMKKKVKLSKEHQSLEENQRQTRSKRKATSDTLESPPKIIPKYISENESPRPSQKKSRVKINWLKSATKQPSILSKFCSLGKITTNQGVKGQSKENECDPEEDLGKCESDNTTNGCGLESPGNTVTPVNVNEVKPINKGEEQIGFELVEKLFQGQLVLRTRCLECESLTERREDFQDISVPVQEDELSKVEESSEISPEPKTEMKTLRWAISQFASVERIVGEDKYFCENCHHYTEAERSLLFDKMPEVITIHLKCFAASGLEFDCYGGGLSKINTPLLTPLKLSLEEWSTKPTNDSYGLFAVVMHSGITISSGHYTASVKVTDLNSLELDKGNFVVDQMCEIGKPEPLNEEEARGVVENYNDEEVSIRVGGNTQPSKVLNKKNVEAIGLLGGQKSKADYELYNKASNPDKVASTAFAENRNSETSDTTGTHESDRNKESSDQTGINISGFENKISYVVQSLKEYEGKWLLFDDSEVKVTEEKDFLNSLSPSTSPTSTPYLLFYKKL
Method in brief: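 In 50mM HEPES pH 7.8 containing 0.5mM EDTA, 1mM TCEP, 0.1 mg/ml BSA and 0.01% Tween-20, 1nM USP1/UAF1 is exposed to compound for 15 min, then Ub-Rho (150nM final) is added and fluorescence is read over time.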

[19] = AP1 Signaling Pathway (AID 357; active = well fitted curve in either direction with a large enough effect, not every such curve was filed as active;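 also: ME-180 reporter cells stimulated with EGF at its EC50 level; % is scaled to controls: 0 for no effect and ±100 for the full control effect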); settings: ME-180 AP-1-bla reporter, EGF-induced, beta-lactamase ratio, 5 h; at 7.69 µM (top of the series) unless noted
Method in brief: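 First, ME-180 AP-1-bla cells were cultured overnight at 37 °C in low-serum Opti-MEM. Next, titrated compounds with EC50 EGF were incubated 5 hours. Finally, CCF4 was added for 2.5 hours and the 460/530 nm ratio recorded.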

[20] = target: Cytochrome P450 1A2 (Homo sapiens) (UniProt P05177); experiment: p450-cyp1a2 (AID 410; calls by dose curve;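 also: -100% = full effect of reference inhibitor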)
Method in brief: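 Read-out is luminescence from luciferin produced by CYP1A2 demethylation of Luciferin-ME (100uM, at Km). Detection reagent stopped the 60 min NADPH-dependent reaction; signals were normalized to 57 uM furafylline.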

[21] = Stat Signaling Pathway (AID 446; active = well fitted curve in either direction with a large enough effect, not every such curve was filed as active;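 also: ME-180 cervical cancer cells given 40 pM IL-6 alongside compound; SIE-controlled beta-lactamase reporter measured as 460/530 nm FRET emission ratio; % is scaled to controls: 0 for no effect and ±100 for the full control effect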); settings: ME-180 (cervical carcinoma) SIE beta-lactamase reporter, IL-6 stimulated, 5 h; at 7.69 µM (top of the series) unless noted
Method in brief: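 Normalization used AC90 stimulation (300 pM IL-6) and AC90 inhibition (125 nM pan-JAK inhibitor at 40 pM IL-6). The underlying signal is SIE-driven beta-lactamase in ME-180 cells after 5 h IL-6 exposure with compound.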

[22] = measured here: cell count channel max response
[23] = measured here: lipid channel max response

COc1ccc2c(c1)OCc1c-2oc2cc(OC)ccc12
inactive: Potency [1] | Potency [2] | outcome [3] | activity change, negative = inhibition ([4]; at 57.5 µM (top of the series)) 8.22% | Potency [5] | Potency [6] | Potency [7] | Potency [8]
8.38%: max response [4, 23]
-1.79%: max response [4, 22]

C=C[C@](C)(O)CCC1C(=C)CC(OC(C)=O)C2C(C)(C)CCCC12C (some centres not stated)
active: Potency [9] 2.51 µM | Potency [8] 11.1 µM
0.207%: max response [4, 23]
1.16%: max response [4, 22]
inactive: Potency [1] | outcome [3] | activity change, negative = inhibition ([4]; at 57.5 µM (top of the series)) -0.933% | Potency [6] | Potency [7]

COc1c(-c2ccc(O)c(O)c2)oc2cc(O)cc(O)c2c1=O
inactive: Potency [10] > 46 µM | Potency [11] > 46 µM | Potency [12] | Potency [13] | Potency [9] | Potency [14] | Potency [15] | activity change, negative = inhibition ([4]; at 57.5 µM (top of the series)) 0.206% | outcome [16] | Potency [6] | Potency [7] | Potency [8] | outcome [17]
-17.7%: max response [4, 23]
-16.5%: max response [4, 22]

C=CC(C1=CC(=O)C(OC)=CC1=O)c1ccccc1 (configuration not stated)
-0.41%: max response [4, 22]
-12.3%: max response [4, 23]
active: Potency [9] 20 µM | Potency [8] 31.2 µM
inactive: Potency [1] | Potency [2] | outcome [3] | activity change, negative = inhibition ([4]; at 57.5 µM (top of the series)) -14.6% | Potency [6] | Potency [7]

N[C@H](C(=O)O)C(O)C(O)C(O)CO (some centres not stated)
-0.517%: max response [4, 22]
3.07%: max response [4, 23]
inactive: Potency [2] | outcome [3] | activity change, negative = inhibition ([4]; at 57.5 µM (top of the series)) 2.74% | Potency [18] | Potency [5] | Potency [6] | Potency [7] | Potency [8]

Nc1nc2n[nH]nc2c(=O)[nH]1
15.7%: max response [4, 22]
inactive: activity change, negative = inhibition [19] -1.23% [at 17.2 µM] | Potency [20] | activity, negative = inhibition [21] -26.9% [at 17.2 µM] | Potency [10] > 20.6 µM | Potency [11] > 20.6 µM | Potency [12] | activity change, negative = inhibition ([4]; at 25.7 µM (top of the series)) -1.04% | Potency [18] | Potency [6] | Potency [7] | Potency [8]
11%: max response [4, 23]

CC(=O)OC1CC[C@]2(C)C(CC(OC(C)=O)[C@@]3(C)C4=CC(=O)OC(c5ccoc5)[C@]4(C)CCC23)C1(C)C (some centres not stated)
inactive: Potency [2] | outcome [3] | activity change, negative = inhibition ([4]; at 57.5 µM (top of the series)) -24.5% and -12.6% and 0.61% | Potency [5] | Potency [6] | Potency [7]
6.99% and 9.73% and 16%: max response [4, 22]
6.31 µM (active) and inactive: Potency [1]
-14.8% and -4.52% and 18.3%: max response [4, 23]
inactive and 2.51 µM (active): Potency [9]
